# Assay outcomes from PubChem.
# An excerpt weighted towards active compounds, which were near 4% of everything screened.
# Peg3 promoter: Peg3 promoter activity inhibition. HeLa PEG-Prom luciferase reporter, luminescence, overnight. hit rate 1.7% among 360,000. inhibition, % at 20 µM;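 active = inhibition of at least 50% at 20 µM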
# KKLEB cytotox: reduces viability of KKLEB cystic fibrosis airway cells | activity change (cytotoxicity), % at 5 µM | KKLEB CF airway cells viability, ATPlite luminescence, overnight; hits give low values; cells stimulated with P. aeruginosa culture filtrate | hit rate 0.36% among 360,000 | AID 602141;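 active = corrected activity change at or below -50% at 5 µM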
# TWEAK Fn14 block: inhibitors of TWEAK-Fn14 interaction signaling; TWEAK-stimulated Fn14 reporter cells, luciferase luminescence, 8 h; hit rate 2% among 360,000; inhibition, % at 10 µM; AID 1159606; in the data active = inhibition above about 50%
# HIF-2a inh: blocks HIF-2a reporter activity; 786-0 RCC cells HIF-2a reporter, luciferase luminescence, overnight; inhibition, % at 18.8 µM; hit rate 0.72% among 360,000; AID 624352;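 active = inhibition of the luminescence signal of 40% or more relative to plate controls, in a single-dose primary screen at 18.75 µM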
# CF NFkB block: inhibitors of cystic fibrosis induced NF-kB; KKLEB NF-kB-GFP reporter, PAF-induced, GFP fluorescence overnight; inhibition, % at 5 µM; hit rate 0.86% among 360,000; AID 588850;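 active = at least 50% inhibition at 5 µM, scaled per plate between neutral and stimulator controls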;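 note: PAF is a Pseudomonas aeruginosa culture filtrate used as stimulus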
# TROY NFkB inh: blocks TROY-dependent signaling in reporter cells | inhibition, % at 10 µM | hit rate 0.98% among 360,000 | Q293 LMP1-TROYcd NF-kB luciferase reporter, 4 h;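 active = compounds whose plate-normalised and pattern-corrected inhibition of the luciferase reporter signal at the single screening dose is 50% or more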
# Hits are given with their value; – = inactive; · = no result given.
SMILES,Peg3 promoter,KKLEB cytotox,TWEAK Fn14 block,HIF-2a inh,CF NFkB block,TROY NFkB inh
CC1(C)c2[nH]c3ccccc3c2C[C@@H]2C(=O)N(Cc3ccccc3Cl)C(=O)N21,–,–,50.8,–,–,–
CCC(=O)OCCNc1cc(SCCC(=O)OC)c2nonc2c1[N+](=O)[O-],–,–,–,–,–,–
CC(C)C(=O)Nc1cccc(C(=O)Nc2cc([N+](=O)[O-])ccc2F)c1,–,–,–,–,–,–
Fc1ccc(-c2nc3ccccc3c3nc4ccccc4n23)cc1,–,–,58.0,–,–,–
c1cncc(-c2nc(-c3ccc4c(c3)OCCO4)cs2)c1,–,–,51.6,–,–,–
Cc1n[nH]c(=S)n1Cc1ccccc1,–,–,–,–,–,–
CCNC(=S)N1CCN(c2ccccn2)CC1,–,–,–,–,–,–
Cc1cccc2c1-c1sc(C(=O)NCCCN3CCC(C)CC3)cc1CO2,75,–,–,–,–,–
CC(C)(C)OC(=O)NCC1CCC(C(=O)NC[C@H](CC(=O)O)c2ccc(Cl)cc2)CC1 (some centres undefined),–,–,–,–,–,–
Cc1cc(N2CCN(C)CC2)ccc1NC(=O)c1ccc(-c2ccc(Cl)cc2)o1,90.4,–,94.2,41.1,–,79.7
O=C(CSc1nc(O)cc(=O)n1-c1ccccc1)NCc1ccccc1,–,–,–,–,–,–
c1coc(-c2nc(-c3ccco3)c(-c3ccco3)nc2-c2ccco2)c1,–,–,81,–,–,–
CC(=O)Nc1cccc(-c2csc(N)n2)c1,–,–,–,–,–,–
O=C(NC12CCC(O)C(SC1)/C2=N/O)c1ccccc1 (centres undefined),–,–,83,–,–,–
CCCCCn1c(NC(=O)c2ccco2)c(S(=O)(=O)c2ccc(C)cc2)c2nc3ccccc3nc21,–,–,67,–,–,65
COc1cc(CNc2ccc3c(c2)OCCO3)ccc1OCC(N)=O,–,–,–,–,–,–
Cc1cc(Oc2ccc(=O)n(C)n2)nc(SCC(N)=O)n1,–,–,–,–,–,–
Cc1cc(NC(=O)C(C)SCC(=O)N(C)Cc2ccccc2F)no1 (centres undefined),71.1,–,–,–,–,–
COC(=O)c1c(S(=O)(=O)N2CCOCC2)c(C)n(C)c1C,–,–,–,–,–,–
COc1ccc(NC(=O)/C=C/c2cc(Br)ccc2OC)cc1,–,–,–,–,–,–
NC(=O)C1CCN(c2ccc3c(c2)S(=O)(=O)c2ccccc2C3=O)CC1,–,–,–,–,–,63
CC(=O)Oc1ccc(OC(C)=O)c2c1CC1(C)OC1(C)C2 (centres undefined),–,–,–,–,–,–
COc1ccc(Nc2c3ccccc3nc3ccccc23)cc1,78,–,–,–,–,–
Cc1ccc(S(=O)(=O)NC(CC(C)C)C(=O)Oc2ccc3c4c(c(=O)oc3c2)CCC4)cc1 (centres undefined),–,–,–,–,–,69
Oc1ccc(C[C@H]2CN([C@@H](Cc3cccc(O)c3)CN3CCC[C@@H]3CN3C(=S)NC[C@@H]3Cc3ccccc3)C(=S)N2CC2CCCCC2)cc1,105,–,55,–,–,–
SMILES,Peg3 promoter,KKLEB cytotox,TWEAK Fn14 block,HIF-2a inh,CF NFkB block,TROY NFkB inh
CCC(=O)c1ccc(N2CCN(C(=O)COc3ccc(F)cc3)CC2)c(F)c1,–,–,81,–,–,·
CC(=O)N(C1=C(Cl)C(=O)c2ccccc2C1=O)C1CCCCC1,104.8,–,–,82.0,–,–
CNC(=O)CN(c1cc(OCCOC)c(Cl)cc1Cl)S(=O)(=O)c1ccccc1,–,–,–,–,–,–
COC(c1ccccc1)c1nnc(CCC(=O)N(C)Cc2cccc(-n3cccn3)c2)o1 (centres undefined),–,–,–,–,–,–
COc1cccc(/C=C2\SC(=O)N(CCC(=O)N3CCCCC3CCO)C2=O)c1 (centres undefined),–,–,–,–,–,–
Cc1nn2c(COc3ccc(NC(=O)c4ccccc4)cc3)nnc2c2ccccc12,–,–,–,–,–,–
CCNc1oc(COc2cccc(C)c2)nc1C#N,–,–,–,–,–,–
COC(=O)c1sc(-c2ccc(C(C)(C)C)cc2)cc1NC(=O)c1ccccc1C(=O)O,–,–,–,–,–,52
CCOc1ncccc1C(=O)Nc1ccc(S(=O)(=O)N2CCCC2)cc1,–,–,–,–,–,–
COc1ccc(C(=O)c2ccc(Cl)cc2)c2ccccc12,–,–,–,–,–,–
Oc1c(C(Nc2nc3ccccc3s2)c2ccco2)ccc2cccnc12 (centres undefined),–,–,57,–,–,–
CCC(C)n1ncn(-c2ccc(N3CCN(c4ccc(OCC5COC(Cn6cncn6)(c6ccc(Cl)cc6Cl)O5)cc4)CC3)cc2)c1=O (centres undefined),–,–,–,–,63,–
CSc1ccc(NC(=O)Nc2cc(C)ccn2)cc1,–,–,69,–,–,–
CC(C)(C)C(=O)NC(NC(=O)C(C)(C)C)c1ccc([N+](=O)[O-])cc1,–,–,–,–,–,–
Cn1cnnc1Sc1ccc(C(=O)OCC(=O)Nc2ccccc2)cc1[N+](=O)[O-],–,–,–,–,–,–
Cc1nccn1CCC(=O)NC1CC(C)(C)Cc2c1cnn2-c1ccccc1 (centres undefined),–,–,–,–,–,–
Nn1c(SCC(=O)Nc2ccc3c(c2)OCCO3)nnc1-c1ccccn1,–,–,77,–,–,–
CCc1ccc(OCC(=O)Nc2ccc(-c3cc4ccccc4oc3=O)c(OC)c2)cc1,–,–,73,–,–,–
COc1cc(NC(=O)c2cc3ccccc3cc2O)c(OC)cc1Cl,–,-55,67,–,50,–
CCOC(=O)C1CCCN(C(=O)Cn2cccc2C(=O)c2ccccc2)C1 (centres undefined),–,–,99,–,–,–
COc1ccc(/C=N/NC(=O)c2ccc(CN3c4cccc5cccc(c45)S3(=O)=O)cc2)cc1,–,–,–,–,–,–
CSc1nc(O)c(N=Nc2ccc(F)cc2F)c(=O)[nH]1,–,–,–,–,–,–
C/C(CC(=O)Nc1ccc(N(C)C)cc1)=N\NC(=O)c1ccccc1O,–,–,–,–,–,56.0
Cc1ccc(CS(=O)(=O)Cc2ccc(C(=O)NCCCN3CC(C)CC(C)C3)o2)cc1 (centres undefined),–,–,–,–,–,–
C=CCOc1c(CNc2cccc(C(=O)O)c2)cccc1OCC,–,–,–,–,–,–
O=C1C(Cl)=C(NCCN2CCOCC2)C(=O)c2ccccc21,–,–,–,–,–,–
CN1CCN(C(=O)/C(=C/c2ccc([N+](=O)[O-])cc2)NC(=O)c2ccccc2)CC1,–,–,54,–,–,–
Cc1ccc(OCC(=O)NC(=S)Nc2ccccn2)c(Br)c1,–,–,91,–,–,79
CCC(=O)N1CCN(c2ccc(NC(=O)c3ccco3)cc2Cl)CC1,–,–,–,–,–,–
